G9a inh = blocks human histone lysine methyltransferase G9a; Q96KQ7; Potency, µM (titrated, usually from 102 µM), without a hit: top-dose activity, negative = inhibition, hits mostly inhibitors; 350,000 tested, 8.8% active; G9a H3K9 monomethylation, AlphaScreen, 2 h; also: % is scaled to controls: 0 for no effect and ±100 for the full control effect; nearly all actives have a fitted effect of over 75% in size
Target sequence (Q96KQ7 913-1193 limits assumed): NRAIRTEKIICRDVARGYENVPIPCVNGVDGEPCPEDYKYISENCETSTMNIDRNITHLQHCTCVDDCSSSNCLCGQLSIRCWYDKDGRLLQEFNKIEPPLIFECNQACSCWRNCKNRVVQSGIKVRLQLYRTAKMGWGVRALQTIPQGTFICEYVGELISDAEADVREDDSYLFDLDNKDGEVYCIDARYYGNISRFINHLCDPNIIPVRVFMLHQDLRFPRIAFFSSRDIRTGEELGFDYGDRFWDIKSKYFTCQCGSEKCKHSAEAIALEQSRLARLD
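G9a (20 nM) preincubated 15 min RT with compounds, then 500 nM biotinylated H3K9 peptide and 20 uM SAM added; 2 h RT reaction. Monomethyl-H3K9 product detected by AlphaScreen with anti-H3K9me1 antibody, streptavidin donor and anti-rabbit IgG acceptor beads.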
L3MBTL1 inh = L3MBTL1 (human) inhibition. Q9Y468. 230,000 tested, 0.66% active. Potency, µM (top dose mostly 57.1 µM), without a hit: at the top dose activity, negative = inhibition, most hits filed as inhibitors. AlphaScreen L3MBTL1–H3K9me1 peptide binding; also: % is scaled to controls: 0 for no effect and ±100 for the full control effect; nearly all actives have a fitted effect of over 60% in size
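Read-out is AlphaScreen signal from streptavidin donor and nickel chelate acceptor beads (10 ug/mL final each) bridging L3MBTL1 (50 nM) and biotinylated K9-monomethylated H3(1-15) peptide (75 nM), after 30 min compound exposure at room temperature.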
HP1b chromo inh = inhibitors of HP1-beta chromodomain binding to methylated histone tails; AlphaScreen HP1-beta / biotin-H3K9me3 peptide binding; AID 540317; P83916; 390,000 tested, 0.56% active; Potency, µM (doses to about 114 µM), for inactives: top-dose activity change, negative = inhibition, hits mostly inhibitors; also: nearly all actives have a fitted effect of over 70% in size
Target sequence (P83916 whole entry, looked up): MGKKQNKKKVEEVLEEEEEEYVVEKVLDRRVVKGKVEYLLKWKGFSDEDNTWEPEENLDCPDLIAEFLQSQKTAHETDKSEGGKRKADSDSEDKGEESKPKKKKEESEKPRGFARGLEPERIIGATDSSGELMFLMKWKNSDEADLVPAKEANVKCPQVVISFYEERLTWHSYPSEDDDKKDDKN
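HP1-beta protein (50 nM final) preincubated 30 min at room temperature with biotinylated H3(1-18)K9me3 peptide (50 nM) in PBS pH 7.4, 0.01% Tween-20, then compound added for 30 min. AlphaScreen streptavidin donor/nickel chelate acceptor beads (10 ug/mL final), 30 min dark, luminescence read.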
JMJD2A Tudor inh = blocks the human JMJD2A Tudor domain; O75164; AlphaScreen JMJD2A-Tudor / H3K4me3 peptide binding; Potency, µM (highest dose often 114 µM), for the others: at the highest dose activity change, negative = inhibition, actives largely listed as inhibitors; 390,000 tested, 4.4% active; AID 504339; also: % is scaled to controls: 0 for no effect and ±100 for the full control effect; nearly all actives have a fitted effect of over 50% in size
BAZ2B inh = inhibitors of human BAZ2B bromodomain; 360,000 tested, 4.4% active; AlphaScreen BAZ2B-H3K14Ac peptide displacement; AID 504333; Potency, µM (titrated, usually from 114 µM), without a hit: at the highest dose activity change, negative = inhibition, usual class: inhibitors; Q9UIF8; also: % is scaled to controls: 0 for no effect and ±100 for the full control effect; nearly all actives have a fitted effect of over 60% in size
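In this displacement format the biotinylated H3(5-23) peptide acetylated at Lys14 serves as ligand at 50 nM, with BAZ2B at 50 nM in PBS pH 7.4 containing 0.01% Tween-20. Donor and acceptor beads are 10 ug/mL final.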
Active calls of the source: *; ? = inconclusive; / = no result given; [ ] = remark or other dose. In the library only some 11% were active in any assay of this set; here they are far more common. Calls follow the shape of the dose curve; as a rule, active = well fitted inhibition curve with a large enough effect; inconclusive = small, poorly fitted or top-dose-only effect; inactive = no such curve, though single readings can be large or run the other way. Potency is read from the fitted curve at half-maximal effect.

SMILES	G9a inh	L3MBTL1 inh	HP1b chromo inh	JMJD2A Tudor inh	BAZ2B inh
COc1ccc(CNCCNC(=O)c2cccs2)c(OC)c1OC	14µM*	3%	-22%	22µM*	56µM*
Cc1ccc2c(c1)c(C)c(C)n2CC(O)CN1CCCCC1C (stereo not drawn)	?	/	-20%	?	-37%
Cc1cc(-c2ccc(S(=O)(=O)N3CCN(c4cccc(C)c4C)CC3)s2)on1	15%	/	64%	-3%	-5%[57.1 µM]
O=C(CSc1ccsc1[N+](=O)[O-])NCCc1ccc(Cl)cc1	15%[59 µM]	-4%	20%	-11%	-7%
Cc1nn(CC(=O)NCCc2ccco2)c(=O)c2nn(-c3ccccc3)c(C)c12	?	/	4%[57 µM]	-33%	?
Cc1cc(C)cc(N2CC(C(=O)OCC(=O)Nc3cc(C)on3)CC2=O)c1 (stereo not drawn)	50µM*	/	12%	-3%	-9%
CSc1cccc(-c2nnc(NC(=O)c3cccc(N4C(=O)CCC4=O)c3)o2)c1	7%	12%	7%	?	?
N#Cc1ccsc1NC(=O)CN1CCN(c2ccccc2)CC1	-2%[59 µM]	-3%	19%	-17%	-9%
CC(=O)Nc1cccc(-c2nc3ccccc3s2)c1	/	7%	52%	-15%	-12%
Fc1ccccc1Nc1nc2c(s1)CCc1ccccc1-2	6.3µM*	-8%	/	/	?
CCOC(=O)c1[nH]c2ccccc2c1NC(=O)c1ccc(OC(C)C)cc1	?	/	40%	-12%	2%
Cn1cccc1/C=N/NC(=O)c1cccs1	16%	/	15%	-9%	-35%
Cc1cc(C(=O)COC(=O)CCc2nc3ccccc3s2)c(C)n1C	?	-7%	-12%	?	50µM*
Cc1cccc(C)c1NC(=O)c1sc(-n2nc(C)c(Cc3ccccc3)c2C)nc1C	-2%[59 µM]	/	45%	-3%	-10%
Cc1ccc(C)n1-c1sccc1C(=O)O	13µM*	/	?	?	18µM*
CCOC(=O)N1CCN(C(=O)CCCn2c(=S)[nH]c3ccsc3c2=O)CC1	32µM*	/	19%	22µM*	?
O=C(NNC(=S)Nc1ccccc1)c1ccncc1	?	-1%	12%	-4%	-8%
Cc1ccc2c(c1)C(=O)C(=O)N2CCOc1ccccc1	45µM*	-25%	?	?	?
O=C(NCc1ccco1)c1cccnc1-c1nc2ccccc2s1	?	-7%	?	79µM*	-34%
c1cnc(Sc2ccc3nnnn3n2)nc1	-23%	/	59%	3%	-11%
CN1CCCN(Cc2cccc3ccccc23)CC1	/	-7%	?	25µM*	56µM*
C/C(=N/NC(=O)c1ccccc1O)c1ccc(N2C(=O)C3CCCCC3C2=O)cc1 (stereo not drawn)	-1%[59 µM]	0%	31%	-3%	-7%
CCOC(=O)c1sc(N(Cc2ccccc2)C(=O)CCl)nc1C	40µM*	/	85%	12%	-30%
COc1ccc2c(C)c(CCC(=O)NCCc3ccccc3OC)c(=O)oc2c1	4%[59 µM]	/	11%	-24%	-2%
CC(C)C(=O)Nc1nnc2n1CCS2	?	/	3%[57 µM]	32µM*	2%
SMILES	G9a inh	L3MBTL1 inh	HP1b chromo inh	JMJD2A Tudor inh	BAZ2B inh
Cc1ccc(CNc2ccc3cc(S(=O)(=O)N4CCCCC4)ccc3n2)cc1	-5%[59 µM]	/	18%	4%	3%
O=C(COc1ccccc1[N+](=O)[O-])N/N=C/C=C/c1ccco1	40µM*	-30%	19%	-13%[57.1 µM]	-38%
CC(C)Cn1c(SC(C)C(=O)Nc2ccc(N3CCOCC3)cc2)nc2ccccc21 (stereo not drawn)	?	-19%	?	?	35µM*
COc1ccc(CNS(=O)(=O)c2ccc(F)c(C(=O)Nc3c(C)cc(C)cc3C)c2)cc1	-2%[59 µM]	/	24%	2%	5%
COc1ccc(C(=O)/C=C/c2ccc(N(C)C)cc2)c(OC)c1	-1%	43%	43%	-5%	-10%
CCC(C)NC(=O)CSc1nnc(-c2ccc(C)cc2)c(-c2ccc(C)cc2)n1 (stereo not drawn)	-8%[59 µM]	/	16%	-12%	-2%
CCc1nc2ccccc2c(C(=O)OCC(=O)N(C)Cc2ccccc2)c1C	/	8%	69%	5%	/
CC(C)(C)OC(=O)C[C@H]1C/C=C\C[C@H](CC(=O)N(CCO)Cc2ccccc2)C(=O)N[C@@H](Cc2ccccc2)COC1=O	/	-4%	46%	-4%	/
COc1ccc(CN2CC(=O)N(c3cc(Cl)ccc3C)C2=S)cc1OC	71µM*	/	7%	-31%	4%
Nc1ccc2c(c1)Cc1cc(N)c(Cl)cc1-2	/	/	?	45µM*	/
CC(=O)c1ccc(NC(=O)c2ccc(-c3nc(COc4ccc(C)cc4)c(C)o3)cc2)cc1	?	/	45µM*	-9%	-21%
O=C(c1cc(C2CC2)nn1-c1ccccc1)N1CCN(c2ccccc2O)CC1	/	-8%	8%	-34%	/
Cc1ccc(NC(=O)CN2C(=O)S/C(=C\c3cccn3C)C2=O)cc1	18%	-8%	22%	-3%	-4%
Cc1cccc(NC(=O)c2sc3nc4c(cc3c2N)CN(C(C)C)CC4)c1	14µM*	/	-19%	50µM*	?
CC(=O)Nc1ccc(S(=O)(=O)NNC(=O)COc2ccc(Cl)cc2Cl)cc1	50µM*	/	33%	-17%	-17%
CN(C)CCOc1ccc(-c2c(-c3ccsc3)sc3ccccc23)cc1	/	-23%	-37%	50µM*	/
COc1cccc(C2=Nc3cccc4cccc(c34)N2)c1	16µM*	-11%	?	50µM*	40µM*
Cc1cc(NC(=O)C2CCCN(S(=O)(=O)c3cn(C)cn3)C2)ccc1Br (stereo not drawn)	-2%[12.7 µM]	/	26%	3%	-9%
NCCS	14µM*	13%	?	-12%	4%

Compound activity (PubChem)
